Results: PubChem BioAssay AID624288 (National Center for Advancing Translational Sciences (NCATS), 2012)
The campaign covered roughly 340,000 compounds. About 1,400 (0.41%) were called active. Inconclusive results (about 4%) are left out. This is one part of a sample in which actives are shown more often than they occur. The call rests on the fitted dose curve; cell line not stated here.

Experiment: qHTS for Antagonists of gsp, the Etiologic Mutation Responsible for Fibrous Dysplasia/McCune-Albright Syndrome: qHTS; further: nearly all actives have a fitted effect of over 65% in size
Conditions: gsp-mutant cells, cAMP HTRF, 30 min; series mostly up to 76.9 µM; activity change, negative = inhibition: at the top concentration
Summary of the method: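 HTRF cAMP read-out (cAMP-d2 plus anti-cAMP antibody-K in lysis buffer, 30 min RT). Before lysis, cells are exposed to compounds with […] for 30 min at 37C in DPBS containing Ca/Mg, BSA and Tween 20.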
On the % scale 0 is the no-effect control and ±100 the full control effect; potency means the concentration at half of the fitted maximal effect.

Activity change, negative = inhibition, inactive:
COc1ccc(CCN2CC(C(=O)OCC(=O)NCc3ccccc3Cl)CC2=O)cc1OC (centres undefined) -9.54%
Cn1c(=O)[nH]c2c(c(C(=O)O)nn2C)c1=O 12.5%
COc1ccc(CNCCCn2cnc3c(OCc4ccccc4)ncnc32)cc1 3.58%
Cc1ccc(NC(=O)C(C)OC(=O)C2CC3CCCC(C2)C3=O)cc1S(=O)(=O)N1CCOCC1 (centres undefined) -2.68%
COCC(=O)N(C)[C@H]1C[C@H]2c3cc(Oc4ccccc4C)ccc3CCN2C(=O)[C@H]1[C@H](C)O -3.43%
Cc1cccc(NC(=S)N2CCC(C(=O)c3ccc(F)cc3)CC2)c1 2.19%
Cc1noc(C)c1NC(=O)Nc1ccc2c(c1)C(=O)N([C@H](C)CO)C[C@H](C)[C@@H](CN(C)S(=O)(=O)c1cn(C)cn1)O2 8.95%
COc1ccc(CCC(=O)Nc2ccc(Cl)c(S(=O)(=O)N3CCOCC3)c2)cc1OC -29.5%
CCN1CCN(C(=O)c2ccc(CN(c3ccc(C)c(C)c3)S(C)(=O)=O)cc2)CC1 -1.35%
COC(=O)C1CC2=C(CC(C)(C)CC2=O)N(c2ccccc2)C1=O (centres undefined) 9.37%
CCc1c(Nc2ccccc2Cl)nc(N)[nH]c1=O 8.47%
Cc1ccc(S(=O)(=O)N2CCN(C(=O)c3cc(S(=O)(=O)N4CCOCC4)ccc3F)CC2)cc1 6.87%
CSc1ncccc1C(=O)Nc1ccc2c(c1)OCO2 -1.29%
CC(=O)OCC1(O)CC23CCC4c5ccoc5CCC4(C)C2CCC1C3 (centres undefined) -6.12%
COc1cc(/C=C/c2ccc(/C=C/c3cc(OC)c(OC)c(OC)c3)cc2)cc(OC)c1OC 7.14%
COC1C(CO)OC(n2cnc3c(=S)nc(N)[nH]c32)C1O (centres undefined) -0.246%
O=C(c1cccnc1)N(Cc1ccccc1)C(=O)c1cccnc1 5.46%
Cc1ccc(/C=C2\SC(=S)N(CCC(=O)Nc3ccc(O)cc3)C2=O)cc1 4.75%
O=C(NCc1ccccc1)c1cccc(NC(=O)C2CCCCC2)c1 -0.777%
Cc1noc(C)c1NC(=O)Nc1ccc2c(c1)C(=O)N([C@H](C)CO)C[C@H](C)[C@@H](CN(C)C(=O)Nc1ccccc1)O2 -0.581%
O=C(Nc1c[nH]c(=O)[nH]c1=O)OCc1ccccc1 1.53%
Cc1ccnc(NS(=O)(=O)c2ccc(NC(=O)c3oc4ccccc4c3C)cc2)n1 -23.2%
Cc1cn(C2CC(O)C(CO)O2)c(=O)n(CCCc2ccccc2)c1=O (centres undefined) -4.28%
O=C1C[C@@H]2c3c(cccc3CN1Cc1ccccc1)C[C@@H](O)[C@H]2O 10.4%
CC(C)CN1CC(C)C(=O)N(c2ccccc2)C1=S (centres undefined) 5.08%
Cc1ccc(C)c(S(=O)(=O)N2CCN(CC(=O)Nc3ccc([N+](=O)[O-])cc3)CC2)c1 -14.1%
COc1cc(C(=O)N2CCN(S(=O)(=O)c3ccc(C(C)C)cc3)CC2)ccc1OCC(=O)N1CCOCC1 -14.8%
COC(=O)Cc1nc2c(N)nc(N)nc2[nH]c1=O -0.61%
CC(=O)OC(C)C[N+](C)(C)C (centres undefined) 1.38%
O=C(Nc1ccc(Cl)cc1)c1cccc(OC(=S)N2CCOCC2)c1 -15.7%
Cc1cc(C(=O)NC2CCCc3c2cnn3-c2cccc(C)c2C)c(C)o1 (centres undefined) -32.6%
CCOC(=O)N1CCN(C(=O)CN(c2ccc(C)c(C)c2)S(=O)(=O)c2ccccc2)CC1 -27.4%
CC12CCCCC1=CC(=O)CC2 (centres undefined) -0.525%
Cc1nn(-c2ccc([N+](=O)[O-])cc2)c(N)c1-c1ccccc1 -14.7%
Cc1sc2ncnc(N3CCC(C(=O)Nc4nc5ccc(Cl)cc5s4)CC3)c2c1C -7.28%
Cc1nnc(SCC(=O)Nc2cccc(N)c2)n1-c1ccccc1 4.39%
O=C1NC(=O)C(CCc2ccccc2)(c2ccccc2)N1 (centres undefined) 11.4%
CN1CCOC1c1ccc(C2OCCN2C)cc1 (centres undefined) -2.61%
COc1cccc(C(=O)Nc2nnc(S(=O)(=O)N3CCOCC3)s2)c1 -6.83%
Cc1cc(C(=O)Nc2c(C)nn(Cc3ccccc3)c2C)on1 7.49%
CC(C)OCCCNC(=O)c1cc(Sc2ccc(F)cc2)nc2ccccc12 16%
S=C(Nc1ccccc1)Nc1ccc2ccccc2c1 2.23%
O=c1c2ccccc2c(-c2ccccc2)nn1-c1ccccn1 -1.84%
CCn1nccc1C(=O)Nc1ccc(Cl)c(Cl)c1 -12.3%
Nc1cc(=O)n(Cc2ccccc2)c(=O)n1Cc1ccccc1 -4.98%
N#CC1(Nc2ccc(-c3ccc(Cl)cc3)cc2)CCCC1 2.59%
CC(=O)OC1CCC2C3CCC4=C(CC(F)C(=O)C4)C3CCC12C (centres undefined) 5.21%
COc1ccc(/C=N/NC(=O)Nc2ccc3nsnc3c2)c(OC)c1 -3.26%
COc1ccc(-n2cnnc2SCC(=O)Nc2cccc(S(N)(=O)=O)c2)cc1 -7.84%
CC(=O)Oc1ccc(OC(C)=O)c2c1C1C=CC2CC1 4.86%
O=C(COC(=O)c1ccc(O)cc1O)NC(=O)c1ccccc1 -6.71%

Potency, active:
O=C(Nc1ccc2ccccc2c1)Nc1ccc2snnc2c1 31.6 µM
CCc1nc(C)cn1S(=O)(=O)c1cc(OC)c(C)cc1C 31.6 µM
O=C(O)c1ccc(-n2nc(-c3ccccc3)c3ccccc3c2=O)cc1 44.7 µM
Cc1ccc(C2=Nc3c(ccc4ccccc34)C(c3ccncc3)=NN2)cc1 31.6 µM
COc1ccc(Cn2c(=O)sc3ccccc32)cc1OC 11.2 µM
COc1ccc(N(C)S(=O)(=O)c2ccc3c(c2)CC(C)N3C(=O)C2CC2)c(OC)c1 (centres undefined) 31.6 µM
COc1ccc(/C=C2/SC(=O)N(CCCCCC(=O)Nc3ccccc3C(=O)O)C2=S)cc1 22.4 µM
O=C(CCN1C(=O)/C(=C/c2cccs2)SC1=S)NNC(=O)c1cccc(O)c1 31.6 µM
O=C(N/N=C/c1cccc(Br)c1)c1ccc(N2CCCC2=O)cc1 31.6 µM
O=C(c1cccc(F)c1)N1CCN(c2ccc([N+](=O)[O-])c3cccnc23)CC1 39.8 µM
COc1ccc(C(=O)NC2CCCc3c2cnn3-c2cccc(C)c2C)c(OC)n1 (centres undefined) 39.8 µM
Cc1nn(-c2ccccc2)c(C)c1NC(=O)COc1ccc(Cl)cc1Cl 50.1 µM
Cc1ccc(NC(=O)Nc2nnc(-c3ccncc3)s2)cc1 50.1 µM
